Assay [1] has as its system Plasmodium falciparum Sir2 (PF13_0152, Sir2A). Description: Plasmodium falciparum Sir2A binding compounds – biochemical, small-molecule microarray, 635 nm fluorescence, primary screen (AID 1098).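 Note: score merges spot fluorescence intensity with its signal-to-noise ratio.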 The settings on record: fluorescence 635 nm, higher = more signal.
Assay [2] in a line: probe aDKK1 binding to arrayed compounds – biochemical, biotinylated probe, 635/667 nm fluorescence, primary screen (AID 1099).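 Note: score merges 667nm spot fluorescence with signal to noise across triplicate slides.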 As to conditions: small-molecule microarray, higher = more signal.
A short description of assay [3]: probe aCHRDL2 binding to arrayed compounds – biochemical, biotinylated probe, 635/667 nm fluorescence, primary screen (AID 1100). As to conditions: small-molecule microarray, higher = more signal.
Assay [4] can be described thus: change in splice reporter luminescence, either direction, cell-based, HEK293, spliceosome inhibition project, primary screen (AID 1101).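 Note: HEK293 cells carrying a splicing-competent luciferase reporter gene; test concentration not given here.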 The settings on record: HEK293 splicing luciferase reporter, 24 h, higher = more signal, called active from +8 up or from −8 down. For orientation: A reporter such as luciferase makes a cellular process visible.
Assay [5] deals with Fibroblast growth factor 10 (Homo sapiens) (UniProt O15520). In words: compounds binding fibroblast growth factor 10 – biochemical, small-molecule microarray, 635 nm fluorescence, primary screen (AID 1102). The settings on record: FGF10 binding, fluorescence 635 nm, higher = more signal.
Fibroblast growth factor 10 (Homo sapiens), sequence (O15520 whole entry, looked up): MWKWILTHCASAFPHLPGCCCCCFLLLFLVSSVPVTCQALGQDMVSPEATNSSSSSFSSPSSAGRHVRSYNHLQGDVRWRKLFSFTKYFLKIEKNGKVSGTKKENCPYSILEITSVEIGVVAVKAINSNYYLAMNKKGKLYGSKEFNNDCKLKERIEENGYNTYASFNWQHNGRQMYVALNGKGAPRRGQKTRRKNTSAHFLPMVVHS
For assay [6], the system named is glycogen synthase kinase-3 (GSK3A per assay name; protocol says GSK3B). In words: compounds binding glycogen synthase kinase-3 – biochemical, small-molecule microarray, 635 nm fluorescence, GSK3A, primary screen (AID 1103). Note: the record names both GSK3A and GSK3B. The settings on record: fluorescence 635 nm, higher = more signal.
Assay [7] deals with Epidermal growth factor receptor (Homo sapiens) (UniProt P00533). In words: compounds binding epidermal growth factor receptor – biochemical, small-molecule microarray, 635 nm fluorescence, primary screen (AID 1104).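 Note: score merges 667 nm emission intensity with spot signal to noise over triplicate slides.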 As to conditions: EGFR binding, higher = more signal.
Epidermal growth factor receptor (Homo sapiens), sequence (P00533 whole entry, looked up): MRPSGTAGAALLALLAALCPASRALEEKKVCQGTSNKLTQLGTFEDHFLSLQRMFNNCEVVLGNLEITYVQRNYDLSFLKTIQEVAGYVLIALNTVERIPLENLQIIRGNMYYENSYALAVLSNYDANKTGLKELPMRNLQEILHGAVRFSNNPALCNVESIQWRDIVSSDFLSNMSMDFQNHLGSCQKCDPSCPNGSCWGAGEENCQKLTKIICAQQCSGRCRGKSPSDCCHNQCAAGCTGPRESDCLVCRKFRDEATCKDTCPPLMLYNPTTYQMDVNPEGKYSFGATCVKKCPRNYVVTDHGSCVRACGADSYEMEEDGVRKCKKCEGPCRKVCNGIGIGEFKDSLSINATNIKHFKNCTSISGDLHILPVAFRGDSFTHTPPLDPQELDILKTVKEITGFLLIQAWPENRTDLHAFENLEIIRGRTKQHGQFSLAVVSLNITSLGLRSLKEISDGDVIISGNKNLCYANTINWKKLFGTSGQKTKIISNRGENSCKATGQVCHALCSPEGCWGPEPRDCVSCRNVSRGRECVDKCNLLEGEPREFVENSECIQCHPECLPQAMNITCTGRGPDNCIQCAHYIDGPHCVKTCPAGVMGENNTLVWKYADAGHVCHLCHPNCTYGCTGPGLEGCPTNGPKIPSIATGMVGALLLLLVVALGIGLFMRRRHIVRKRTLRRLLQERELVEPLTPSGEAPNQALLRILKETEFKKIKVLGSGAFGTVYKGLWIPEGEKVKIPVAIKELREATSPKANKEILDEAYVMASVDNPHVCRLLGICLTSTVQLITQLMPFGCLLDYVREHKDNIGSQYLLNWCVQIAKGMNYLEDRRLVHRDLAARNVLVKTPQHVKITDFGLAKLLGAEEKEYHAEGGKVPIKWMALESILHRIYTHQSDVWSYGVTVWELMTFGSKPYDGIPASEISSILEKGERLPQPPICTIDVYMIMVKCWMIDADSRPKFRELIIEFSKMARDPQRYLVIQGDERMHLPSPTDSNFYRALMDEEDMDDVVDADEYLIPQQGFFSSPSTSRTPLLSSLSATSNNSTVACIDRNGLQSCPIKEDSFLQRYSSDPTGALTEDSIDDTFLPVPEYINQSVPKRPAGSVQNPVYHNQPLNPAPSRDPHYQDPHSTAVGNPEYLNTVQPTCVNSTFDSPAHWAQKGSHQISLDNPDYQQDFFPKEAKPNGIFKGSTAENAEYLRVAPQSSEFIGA
For assay [8], the target named is Follistatin-related protein 3 (Homo sapiens) (UniProt O95633). Description: compounds binding follistatin-related protein 3 – biochemical, small-molecule microarray, 635 nm fluorescence, primary screen (AID 1105).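 Note: score merges emission near 667 nm and signal to noise per printed spot across three slides.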 As to conditions: FSTL3 binding, higher = more signal.
Follistatin-related protein 3 (Homo sapiens), sequence (O95633 whole entry, looked up): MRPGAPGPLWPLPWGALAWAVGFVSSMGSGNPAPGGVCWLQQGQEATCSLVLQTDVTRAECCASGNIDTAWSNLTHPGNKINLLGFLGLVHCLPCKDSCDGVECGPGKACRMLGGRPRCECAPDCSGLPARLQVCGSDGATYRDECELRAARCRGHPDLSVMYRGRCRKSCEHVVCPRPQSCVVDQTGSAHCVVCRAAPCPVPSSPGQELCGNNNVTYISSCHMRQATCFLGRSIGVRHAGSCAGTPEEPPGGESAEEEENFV
The target in assay [9] is Dickkopf-related protein 1 (Homo sapiens) (UniProt O94907). Description: small molecules binding DKK1 protein – biochemical, small-molecule microarray, 635 nm fluorescence scan, primary screen (AID 1106).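 Note: score merges emission near 667 nm with signal to noise over three replicate slides.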 The settings on record: higher = more signal.
Dickkopf-related protein 1 (Homo sapiens), sequence (O94907 whole entry, looked up): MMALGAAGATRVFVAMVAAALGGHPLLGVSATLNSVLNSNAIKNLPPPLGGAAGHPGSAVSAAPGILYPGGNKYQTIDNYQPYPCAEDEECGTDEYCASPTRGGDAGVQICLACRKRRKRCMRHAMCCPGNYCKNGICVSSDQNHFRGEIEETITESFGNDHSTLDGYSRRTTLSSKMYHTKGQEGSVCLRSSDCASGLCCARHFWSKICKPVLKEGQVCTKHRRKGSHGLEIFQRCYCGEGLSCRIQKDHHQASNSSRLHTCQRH
The subject of assay [10] is Inhibin beta A chain (activin A). Description: small molecules binding activin A – biochemical, small-molecule microarray, 635 nm fluorescence scan, primary screen (AID 1107).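 Note: mouse activin A protein probed at 4.33 µg/mL on printed slides; score merges bound-protein fluorescence near 667 nm with spot signal-to-noise.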 The settings on record: INHBA, higher = more signal.
Assay [11] has as its system Human papillomavirus type 1a protein E7 (residues 44-93). In words: small molecules binding HPV E7 44-93 – biochemical, small-molecule microarray, residues 44-93, 635 nm fluorescence, primary screen (AID 1108).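 Note: E7 fragment applied at 1 µg/mL in TBST for 1 h at 4 C; score combines spot fluorescence with its signal to noise ratio.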 As to conditions: fluorescence 635 nm, higher = more signal.
Assay [12] in a line: hepatitis C replication reporter changes, two-sided – Huh7 cells, luciferase reporter, HCV replication inhibitor project, primary screen (AID 1109).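 Note: huh7 hepatoma cells harbouring a luciferase neomycin HCV replicon reporter; luciferase luminescence as measure of HCV replicon replication; test concentration not given here.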 As to conditions: Huh7 HCV replicon luciferase reporter, 48 h; higher = more signal.
For assay [13], the target named is Left-right determination factor 2 (Homo sapiens) (UniProt O00292). Description: small molecules binding LEFTY2 protein – biochemical, small-molecule microarray, 635 nm fluorescence scan, primary screen (AID 1110). As to conditions: higher = more signal.
Left-right determination factor 2 (Homo sapiens), sequence (O00292 whole entry, looked up): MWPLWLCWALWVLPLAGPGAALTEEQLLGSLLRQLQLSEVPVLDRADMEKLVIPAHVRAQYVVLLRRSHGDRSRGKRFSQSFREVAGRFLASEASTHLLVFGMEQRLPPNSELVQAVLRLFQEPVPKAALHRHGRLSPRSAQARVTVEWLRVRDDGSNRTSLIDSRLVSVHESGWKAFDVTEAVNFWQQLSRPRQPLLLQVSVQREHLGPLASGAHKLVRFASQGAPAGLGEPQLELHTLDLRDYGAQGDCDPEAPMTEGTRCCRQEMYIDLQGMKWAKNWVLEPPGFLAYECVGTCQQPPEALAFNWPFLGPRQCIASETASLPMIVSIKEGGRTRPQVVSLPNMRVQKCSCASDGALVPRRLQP
For assay [14], the target named is Calmodulin-1 (Homo sapiens) (UniProt P0DP23). Description: small molecules binding calmodulin-1 with EGTA – biochemical, small-molecule microarray, Cy5-labelled CALM1, profiling panel (AID 1111).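 Note: labelled calmodulin applied in Tris saline Tween buffer holding calcium plus EGTA and DTT.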 The settings on record: Cy5-CALM1 binding fluorescence, higher = more signal.
Assay [15] has the same target. Description: small molecules binding Ca-loaded calmodulin-1 – biochemical, small-molecule microarray, Cy5-labelled CALM1, plus calcium, artefact control for SMM control-protein annotation, profiling panel (AID 1112).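 Note: score merges spot fluorescence with signal to noise from triplicate slides.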 The settings on record: Cy5-CALM1 binding fluorescence, higher = more signal.
The nature of assay [16]: probe aWnt5a binding to arrayed compounds – biochemical, biotinylated probe, 635/667 nm fluorescence, primary screen (AID 1113).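 Note: score merges 667 nm fluorescence intensity with signal-to-noise per printed feature.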 The settings on record: small-molecule microarray, higher = more signal.
Assay [17] can be described thus: probe aShh binding to arrayed compounds – biochemical, biotinylated probe, 635/667 nm fluorescence, primary screen (AID 1114).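 Note: probe is biotin-labelled aShh protein from a stem cell growth factor screen; measures binding of labelled protein to compounds printed on the slide; score merges feature fluorescence at 667 nm with signal-to-noise.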 The settings on record: small-molecule microarray, higher = more signal.
Assay [18] in a line: probe aNog binding to arrayed compounds – biochemical, biotinylated probe, 635/667 nm fluorescence, primary screen (AID 1115).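 Note: probe is biotinylated aNog protein used at 0.15 µg/mL for 1 h at 4 C; z-score combines 667 nm fluorescence of each spot with its signal to noise.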 The settings on record: small-molecule microarray, higher = more signal.
Assay [19] deals with Torsin-1A-interacting protein 1 (Homo sapiens) (UniProt Q5JTV8). Description: compound microarray binding of lysate hLAP1 – cell lysate, small-molecule microarray, COS7 lysate, 635/667 nm fluorescence, primary screen (AID 1116). As to conditions: 635 nm fluorescence, higher = more signal.
Torsin-1A-interacting protein 1 (Homo sapiens), sequence (Q5JTV8 whole entry, looked up): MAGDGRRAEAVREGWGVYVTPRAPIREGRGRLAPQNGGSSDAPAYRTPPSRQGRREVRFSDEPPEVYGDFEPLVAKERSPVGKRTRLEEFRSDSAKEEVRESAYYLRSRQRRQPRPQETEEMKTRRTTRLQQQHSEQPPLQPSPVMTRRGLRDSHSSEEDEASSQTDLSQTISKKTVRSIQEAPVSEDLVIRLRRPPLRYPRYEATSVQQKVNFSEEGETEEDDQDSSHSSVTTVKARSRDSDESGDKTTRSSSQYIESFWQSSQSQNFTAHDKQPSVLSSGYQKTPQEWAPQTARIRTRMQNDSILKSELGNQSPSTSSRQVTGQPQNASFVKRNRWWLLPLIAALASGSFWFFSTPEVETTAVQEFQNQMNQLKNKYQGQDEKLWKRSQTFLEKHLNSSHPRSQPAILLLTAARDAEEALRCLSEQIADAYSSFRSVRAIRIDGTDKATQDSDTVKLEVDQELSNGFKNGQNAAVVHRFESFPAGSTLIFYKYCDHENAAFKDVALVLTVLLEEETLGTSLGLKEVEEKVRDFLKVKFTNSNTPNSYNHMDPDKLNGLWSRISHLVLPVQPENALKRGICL
In assay [20] the target is Alpha-bungarotoxin (Bungarus multicinctus) (UniProt P60615). In words: compounds binding labelled alpha-BTX control protein – biochemical, small-molecule microarray, Alexa647 label, 635/667 nm fluorescence, artefact control for SMM control protein annotation, profiling panel (AID 1117). As to conditions: alpha-BTX-A647 binding fluorescence, higher = more signal.
Alpha-bungarotoxin (Bungarus multicinctus), sequence (P60615 whole entry, looked up): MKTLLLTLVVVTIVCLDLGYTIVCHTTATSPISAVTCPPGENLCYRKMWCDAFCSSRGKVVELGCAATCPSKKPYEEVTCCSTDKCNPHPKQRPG

Activity calls are given as the source filed them.

As to `C=CCNC(=O)[C@@H]1[C@H]2C(=O)O[C@H](c3ccccc3)[C@H](c3ccccc3)N2[C@H](c2ccc(O)cc2)[C@@]12C(=O)N(C(=O)OCCOC)c1ccc(C#CC3(O)CCCCCC3)cc12`, the composite z-score in [1] was 0.482; in assay [2], -0.227; in [3], 0.854; in [5], -1.72; in [6], -1.44; in [7], -1.5. The composite z-score was -1.45 in assay [8]; -1.82 in assay [9]; -1.46 in [10]; -1.18 in [11]; -2.4 in [13]; -0.901 in assay [14]. The composite z-score in assay [15] was -0.123; in assay [16], -0.221; in [17], -0.192; in [18] it was -0.343; in assay [19] it was -1.28; in [20], -1.42. Moreover, the z-score was -0.565 (inactive) in [4] and -0.0817 in assay [12].
For `C=C(/C(=C/C[C@H](OC(C)=O)c1ccccc1OCCO)c1cc(C(=O)OC)ccc1OC)C(C)C`, the composite z-score is 1.64 in assay [1]; -0.15 in [2]; -0.192 in assay [3]; 0.634 in assay [5]; -0.122 in [6]; -0.167 in [7]. Moreover, the composite z-score in assay [8] is 0.0218; in [9] it was -0.0716; in [10] it was 0.721; in assay [11], 0.83; in assay [13], 0.0218; in assay [14] it was -0.227. In addition, the composite z-score was -0.578 in assay [15]; -0.096 in [16]; 0.0469 in assay [17]; -0.0244 in assay [18]; 0.612 in [19]; -0.0802 in assay [20]. The figures for the z-score in assay [4] and in assay [12] were -0.736 (inactive) and -1.74, respectively.
Turning to `O=C(CS)NCCCCCNC(=O)[C@@H]1C[C@@H]2C(=O)N3CCC[C@H]3C(=O)N2[C@@H]1c1cccc(OCCO)c1`, the composite z-score in assay [1] is 1.47; in [2], -0.137; in [3] it was 0.468; in [5] it was 0.453; in assay [6] it was 0.649; in assay [7], 0.196. The composite z-score in assay [8] was -0.596; in assay [9], 0.292; in assay [10], -0.525; in [11], 1.42; in assay [13] it was -0.429; in [14] it was 1.39. Besides, the composite z-score in assay [15] was -1.29; in assay [16], -0.073; in assay [17], -0.16; in assay [18], -0.565; in assay [19] it was 1.76; in assay [20], 1.14. Also, the z-score in assay [4] was 0.501 (inactive); in [12], -0.367.
As for `COCCOC(=O)N1C(=O)[C@@]2(c3cc(C#CC4(O)CCCCCC4)ccc31)[C@H](c1ccc(O)cc1)N1[C@H](c3ccccc3)[C@H](c3ccccc3)OC(=O)[C@H]1[C@@H]2C(=O)NC[C@H](O)c1ccccc1`, the composite z-score in [1] worked out at 0.355; in assay [2] it was 0.655; in assay [3], 0.692; in [5] it was 1.12; in assay [6], 1.29; in assay [7], 0.783. Moreover, the composite z-score in assay [8] was 0.936; in [9], 1.08; in [10], -0.237; in assay [11] it was 1.05; in [13], 0.951; in assay [14], 0.896. Further, the composite z-score in assay [15] is 0.524; in assay [16], -0.0339; in assay [17], 0.14; in assay [18], 0.0896; in assay [19] it was 1.6; in [20], 1.76. Further, the z-score in [4] was 0.355 (inactive); in [12] it was -1.03.
On to `O=C(NCC(F)(F)F)[C@@H]1c2ccccc2C(=O)N(Cc2ccccc2C(F)(F)F)[C@H]1c1ccc(CO)cc1`, for which the composite z-score in assay [1] is 1.78; in assay [2], 0.757; in assay [3], 0.805; in assay [5], -0.141; in assay [6] it was -0.677; in assay [7], -0.79. For the same molecule, the composite z-score in assay [8] is -0.604; in assay [9], -0.377; in assay [10], 0.547; in [11], -0.315; in assay [13], -1.02; in assay [14], 0.0216. Besides, the composite z-score in assay [15] was 0.792; in [16] it was -0.276; in assay [17], 0.0044; in [18], -0.101; in assay [19] it was -0.121; in assay [20], -0.695. Also, the z-score in assay [4] is -0.335 (inactive); in assay [12] it was -0.941.

These data come from PubChem BioAssay.
